This is an account of results in PubChem BioAssay.

The nature of test [1]: liver-stage malaria parasite load reduction – cell-based, known kinase inhibitor set, luminescence, hepatoma host viability (AID 624392).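 Note: infected cells incubated roughly two days before readout.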 To be noted: Plasmodium liver stage in hepatoma cells, luciferase luminescence, concentration not given here; liver cell % of control: measured here: host liver cell viability; parasite % of control: stronger effect = lower value.
Test [2] is described as follows: altered dexamethasone sensitivity, NF-kB reporter, cell-based, luciferase, IL-1B stimulus (AID 624486).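 For percent of negative control (+Dex): 100% = mean signal of vehicle control wells on the plate.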 To be noted: IL-1B + dexamethasone, luminescence; percent of negative control (+Dex): actives lie on both sides, concentration not given here; z-score: measured here: IL-1B alone, no Dex.
For test [3], the target named is Cellular tumor antigen p53 (Homo sapiens) (UniProt P04637). Kind of test: GFP-p53 level modulators in HPV16+ cells – imaging, known kinase inhibitor set, EGFP/DsRed ratio (AID 1053116).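 Note: cells exposed to compounds for 24 h at 37 °C before reading.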 To be noted: GFP-p53 stability, stronger effect = higher value; EGFP object count: measured here: GFP-p53 positive objects count.
Cellular tumor antigen p53 (Homo sapiens), sequence (P04637 whole entry, looked up): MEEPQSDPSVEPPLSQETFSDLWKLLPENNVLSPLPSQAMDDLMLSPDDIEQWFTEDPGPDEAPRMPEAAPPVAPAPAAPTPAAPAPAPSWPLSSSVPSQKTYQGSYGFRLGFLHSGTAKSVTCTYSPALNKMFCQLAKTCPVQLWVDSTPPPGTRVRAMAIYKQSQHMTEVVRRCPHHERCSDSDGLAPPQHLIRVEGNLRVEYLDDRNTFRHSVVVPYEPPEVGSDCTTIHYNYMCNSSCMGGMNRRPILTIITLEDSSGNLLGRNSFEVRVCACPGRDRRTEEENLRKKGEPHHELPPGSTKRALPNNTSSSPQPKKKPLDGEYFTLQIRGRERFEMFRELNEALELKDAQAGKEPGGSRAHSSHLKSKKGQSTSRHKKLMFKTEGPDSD
Test [4] can be described thus: inducers of IRF3 signaling, differentiated THP-1 – cell-based, PMA-stimulated THP-1, luminescence (AID 1053176). To be noted: PMA-differentiated THP-1, IRF3 reporter luminescence; stronger effect = higher value.
Test [5] in a line: C. elegans survival during P. aeruginosa infection – whole organism (AID 651566).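 Note: tested at 14 µM; sign flipped so higher z means a lower ratio.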 The following applies: C. elegans killed by P. aeruginosa, survival ratio.
The nature of test [6]: pro-inflammatory signaling induction in mouse macrophages – cell-based, murine, luminescence (AID 652131). To be noted: murine macrophage pro-inflammatory reporter, stronger effect = higher value.
In test [7] the test system is Aerobactin synthetase IucA (Klebsiella pneumoniae). Description: inhibition of K. pneumoniae IucA enzyme – biochemical, Tocris library, absorbance (AID 1345561).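 Note: 100% = enzyme without compound and 0% = no enzyme.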 To be noted: purified IucA enzyme assay, absorbance (OD) read-out; stronger effect = lower value;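 tested at 8 µM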.
Test [8] in a line: viability loss in pontine glioma line – cell-based, SU-DIPG-XVII, MIPE5.0, CellTiter-Glo, qHTS, dose response (AID 1347060; cut-off not given, nearly all actives have AC50 up to about 26 µM;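 note: cells exposed to compound for 48 hours before viability readout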). The following applies: CellTiter-Glo ATP luminescence.
The nature of test [9]: viability loss in pontine glioma line – cell-based, JHH-DIPG-1, MIPE4.0, CellTiter-Glo, qHTS, dose response (AID 1347062; cut-off not given, nearly all actives have AC50 up to about 27 µM;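 note: cells exposed to compound for two days before readout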). The following applies: JHH-DIPG-1 viability, CellTiter-Glo ATP luminescence.
The nature of test [10]: viability loss in pontine glioma line – cell-based, SU-DIPG-IV, MIPE4.0, CellTiter-Glo, qHTS, dose response (AID 1347063; cut-off not given, nearly all actives have AC50 up to about 30 µM;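 note: compound exposure lasted 48 hours before the viability readout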). To be noted: CellTiter-Glo ATP luminescence. (In general: Cellular ATP, detected with luciferase, serves as a proxy for viable cell number.)
Test [11] is described as follows: viability loss in pontine glioma line – cell-based, SU-DIPG-XXV, MIPE5.0, CellTiter-Glo, qHTS, dose response (AID 1347065; cut-off not given, nearly all actives have AC50 up to about 26 µM;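 note: cells exposed to compound for 48 hours before ATP readout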). The following applies: CellTiter-Glo ATP luminescence.
The nature of test [12]: viability loss with induced miR-34 in A549 – imaging, A549 dox-inducible miR-34, nuclei and caspase counts, primary screen (AID 1347080;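 active = compounds whose cell count with miR-34 switched on is under 0.7 times the count with it off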). To be noted: A549 miR-34 inducible, Hoechst nuclei count, 48 h.
The nature of test [13]: MELAS cybrid and Rieske KO viability enhancers – cell-based, MELAS cybrids, Rieske KO mouse fibroblasts, CellTiter-Glo, primary screen (AID 1508586;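 active = mean z-score across replicates of 1.96 or higher in either the MELAS or the Rieske mutant cell line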;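 note: z relative to plate mean and SD of compound and empty wells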). To be noted: low glucose.
Test [14] can be described thus: galactose survival enhancers in mitochondrial complex I cybrids – cell-based, galactose medium, ATP luminescence, primary screen (AID 1645843;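 active = z-score of at least 1.8 in each of two replicates, scored against plate mean and spread of sample wells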;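 note: positive z means more ATP and so rescue of galactose-driven cybrid death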). The following applies: complex I mutant cybrid cells, 72 h, stronger effect = higher value.
[15] abbreviates: MELAS cybrid survival, CellTiter-Glo 48 h, stronger effect = higher value.
The mark [16] stands for this setting: Rieske KO mouse fibroblast survival, CellTiter-Glo 72 h.

Records with an inconclusive call do not appear. Activity calls are given as the source filed them. Unless noted, the rule behind the calls is not given here.

Broadly, the remaining activity is the activity still measured, relative to the control. Usually AC50 stands for the concentration giving half of the maximal activity seen.

`Cn1cc(C2=C(c3cn(C)c4ncccc34)C(=O)NC2=O)c2ccccc21`: in test [1], the liver cell % of control stood at 95.3% and the parasite % of control was 38.8% (inactive). In test [2], the percent of negative control (+Dex) was 100% (inactive) and the z-score was -0.87. Further, in test [3], the EGFP object count came out at 20 and the EGFP/DsRed ratio was 0.579 (inactive). In addition, in test [4], the fraction signal is -0.009 (inactive).
For the molecule `COc1cc2ncn(-c3cc(OCc4ccccc4C(F)(F)F)c(C(N)=O)s3)c2cc1OC`, the percent of negative control (+Dex) in test [2] was 103% (inactive). Further, the z-score in test [2] was -0.44; in test [5] it was 0.57 (inactive); in [6], -0.405 (inactive); in test [13] (setting [15]), -0.422 (inactive); in test [13] (setting [16]), -0.574; in [14] it was -0.495 (inactive). Also, the fraction signal in [4] is 0.0355 (inactive). For the same molecule, the remaining activity in test [7] is 94.3% (inactive). Also, the half-maximal activity concentration (AC50) is 1.48 µM (active) in [8], 5.9 µM (active) in [9], 14.8 µM (active) in [10] and 1.05 µM (active) in test [11]. Further, the fold change in test [12] (stronger effect = lower value, cell number ratio, induced over uninduced) is 1.05 (inactive); in test [12] (measured here: relative caspase fold change +Dox/-Dox), 1.26. In addition, the cell count in test [12] (measured here: total cells with miR-34 induction, stronger effect = lower value) turned out to be 1110; in test [12] (measured here: total cells without miR-34 induction), 1060.
For the molecule `Nc1c(C(=O)c2ccc(-c3cccnc3)cc2)cnn1-c1ccc(F)cc1`, in test [1], the liver cell % of control came to 93.2% and the parasite % of control was 36.7% (inactive). In test [2], the percent of negative control (+Dex) was 112% (inactive) and the z-score turned out to be 0.835. Moreover, in test [3], the EGFP object count was determined as 5.5 and the EGFP/DsRed ratio is 0.226 (inactive). Moreover, the fraction signal in test [4] is -0.0025 (inactive).
Turning to `Nc1c(C(=O)c2cccc(C#CCO)c2)cnn1-c1ccc(F)cc1`, in test [1], the liver cell % of control turned out to be 100% and the parasite % of control was 58.9% (inactive). In addition, in [2], the percent of negative control (+Dex) is 108% (inactive) and the z-score was 1.13. In addition, in [3], the EGFP object count amounted to 1.5 and the EGFP/DsRed ratio was 0.0236 (inactive). For the same molecule, the fraction signal in test [4] is 0.008 (inactive).
For `Cn1cc(C2=C(c3c4n(c5ccccc35)CCN(C(N)=S)C4)C(=O)NC2=O)c2ccccc21`, in [1], the liver cell % of control was 94.5% and the parasite % of control is 22.4% (inactive). Also, in test [2], the percent of negative control (+Dex) is 110% (inactive) and the z-score was -0.965. Further, in test [3], the EGFP object count is 36.5 and the EGFP/DsRed ratio was 0.211 (inactive). The fraction signal in test [4] is -0.007 (inactive).
For the molecule `COc1cccc(C2=C(c3cn(C)c4cc(F)ccc34)C(=O)NC2=O)c1`, in [1], the liver cell % of control worked out at 128% and the parasite % of control is 31.5% (inactive). Further, in test [2], the percent of negative control (+Dex) is 114% (inactive) and the z-score is 0.535. In test [3], the EGFP object count worked out at 7 and the EGFP/DsRed ratio is 0.327 (inactive). For the same molecule, in [4], the fraction signal is 0.0095 (inactive).
Regarding `Cn1c(=O)c(Oc2ccc(F)cc2F)cc2cnc(NC3CCC(O)CC3)nc21` (stereo unspecified), in [1], the liver cell % of control turned out to be 112% and the parasite % of control was 60.3% (inactive). In addition, in [2], the percent of negative control (+Dex) is 85% (inactive) and the z-score was -0.62. Further, in [3], the EGFP object count came out at 5 and the EGFP/DsRed ratio is 0.154 (inactive). Besides, in [4], the fraction signal was -0.0095 (inactive).
Turning to `NC(=O)CCc1ccccc1Oc1nccc(-c2c(-c3ccc(F)cc3)ncn2C2CCNCC2)n1`, the liver cell % of control in [1] turned out to be 91.6%. Also, the parasite % of control in test [1] is 151% (inactive). Moreover, the percent of negative control (+Dex) in test [2] is 95.5% (inactive). Also, the z-score in test [2] was 0.275; in [5], 0.875 (inactive); in test [6] it was 0.861 (inactive); in [13] (setting [15]), -0.2 (inactive); in test [13] (setting [16]), -0.462. The fraction signal in [4] is -0.0055 (inactive).
For the molecule `COc1ccccc1C1=C(Nc2ccccc2)C(=O)NC1=O`, the liver cell % of control in [1] worked out at 112%. Moreover, the parasite % of control in test [1] is 110% (inactive). In addition, the percent of negative control (+Dex) in test [2] is 102% (inactive). Moreover, the z-score is 0.775 in test [2]; -0.36 (inactive) in test [5]; -0.103 (inactive) in test [6]; -1.08 (inactive) in [13] (setting [15]); -0.271 in test [13] (setting [16]). The fraction signal in [4] was -0.012 (inactive).
In turn, `CS(=O)(=O)CCNCc1ccc(-c2ccc3ncnc(Nc4ccc(OCc5ccccc5)c(Br)c4)c3c2)o1` gave a liver cell % of control in test [1] of 107%. Further, the parasite % of control in test [1] was 127% (inactive). Further, the percent of negative control (+Dex) in [2] was 82% (inactive). Moreover, the z-score was -0.54 in [2]; 0.135 (inactive) in test [5]; 2.09 (inactive) in [6]; 0.203 (inactive) in [13] (setting [15]); -0.567 in test [13] (setting [16]). In test [4], the fraction signal is 0.0015 (inactive).
